DRD3 antagonist = D3 dopamine receptor (human) antagonism. max response, negative = inhibition, %. 2.5% of 360,000 active. D3R cells, DiscoveRx beta-arrestin luminescence, antagonist mode; stronger effect = lower value; in the data active = max response below about -50%; inconclusive = no clear call, values can overlap the other calls; note: % is set by controls: 0 for no effect and ±100 for the full control effect
Target sequence (P35462 whole entry, looked up): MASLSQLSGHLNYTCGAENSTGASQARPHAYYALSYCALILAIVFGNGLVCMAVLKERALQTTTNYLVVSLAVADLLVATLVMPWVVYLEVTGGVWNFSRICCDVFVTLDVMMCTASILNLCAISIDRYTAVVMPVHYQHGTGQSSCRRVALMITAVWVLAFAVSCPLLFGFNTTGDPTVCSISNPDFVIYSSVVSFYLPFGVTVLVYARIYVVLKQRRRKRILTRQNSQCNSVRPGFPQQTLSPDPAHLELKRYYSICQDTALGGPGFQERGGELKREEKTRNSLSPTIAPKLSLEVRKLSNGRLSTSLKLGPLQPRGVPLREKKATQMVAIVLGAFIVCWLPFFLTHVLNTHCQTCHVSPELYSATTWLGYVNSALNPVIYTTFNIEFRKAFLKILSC
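Cells expressing the human receptor were seeded at 1500 cells/well, incubated overnight at 37 degrees C in 5% CO2, then exposed to library compounds with dopamine controls for 90 minutes at 37 degrees C before luminescent detection.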
CBFb-RUNX1 inh = blocks binding between human CBF-beta and RUNX1; AlphaScreen CBFb-His/RUNX1-biotin binding, biochemical; AID 1477; 230,000 tested, under 10 active; Q01196+Q13951; Potency, µM (titrated, usually from 59.8 µM), for inactives: top-dose activity, negative = inhibition, most hits filed as inhibitors; note: % of control where 0% means no effect
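Interaction loss through any mechanism counts as activity. Pre-formed complex of His-CBF-beta and biotin-RUNX1 (30 nM apiece) is incubated with compound 15 min, then with 50 ng nickel and 50 ng streptavidin beads for 90 min before AlphaScreen detection.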
D3 ag = D3 dopamine receptor (human) agonism. D3R DiscoveRx beta-arrestin cells, luminescence, 90 min. max activation, %. P35462. 0.58% of 410,000 active; in the data active = max activation above about 30%; note: 0% is about no effect
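Cells at 1500/well, incubated overnight, then treated with pinned compounds (dopamine as control) for 90 min at 37 degrees C. DiscoveRx reagent added for 30 - 60 minutes at room temperature; luminescence read.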
PTHR1 agonist = agonists of human PTHR1 parathyroid hormone receptor; Q03431; HEK293 GP2 PTHR1 cells, GloSensor cAMP luminescence, 1 h; Potency, µM (top dose mostly 115 µM), without a hit: at the top dose activation, actives largely listed as activators; 0.075% of 410,000 active; AID 743266; note: potency is the fitted concentration of half-maximal effect; nearly all actives have a fitted effect of over 55% in size
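HEK-293-derived GP2 cells expressing PTHR1 and a GloSensor cAMP reporter, 3,000/well, plated overnight, given luciferin plus IBMX (each 0.5 mM as added) for 1 h at 37 °C, then compound for 1 h at 37 °C. Luminescence was read after 15 min at room temperature.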
Integrin act MD = activators of alpha7 integrin expression for muscular dystrophy; alpha7betagal myoblasts, beta-gal FDG fluorescence, 48 h; Potency, µM (series often up to 38.3 µM), for inactives: top-dose activation, most hits filed as activators; 0.064% of 350,000 active; AID 624291;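 note: potency is the fitted concentration of half-maximal effect; 100% = response of the positive control SU9516; nearly all actives have a fitted effect of over 60% in size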
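alpha7betagal+/- myoblasts (passage 13, 250/well) treated 48 h at 37C with compounds at 1:260 dilution of DMSO stock. Lysed, then beta-galactosidase activity read as FDG fluorescence (ex 480/em 540) after 30 min, with pre-read for autofluorescence.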
MBNL1-CUG inh = blocks human MBNL1 binding to CUG repeat RNA | Q9NR56 | TR-FRET MBNL1-His/biotin-(CUG)12 binding, 665/545 ratio | Potency, µM (series often up to 57.5 µM), for the others: at the highest dose activity change, negative = inhibition, hits mostly inhibitors | 0.036% of 280,000 active | AID 2675; active = well fitted inhibition curve with a large enough effect in the signal ratio, with a control signal flat, not every such curve was filed as active; inconclusive = small, poorly fitted or top-dose-only effect, or effect the other way, or a change in a side signal; inactive = no such curve, though single readings can be large or run the other way; the % refers to the signal ratio; note: potency is the fitted concentration of half-maximal effect; % is set by controls: 0 for no effect and ±100 for the full control effect
Target sequence (Q9NR56 whole entry, looked up): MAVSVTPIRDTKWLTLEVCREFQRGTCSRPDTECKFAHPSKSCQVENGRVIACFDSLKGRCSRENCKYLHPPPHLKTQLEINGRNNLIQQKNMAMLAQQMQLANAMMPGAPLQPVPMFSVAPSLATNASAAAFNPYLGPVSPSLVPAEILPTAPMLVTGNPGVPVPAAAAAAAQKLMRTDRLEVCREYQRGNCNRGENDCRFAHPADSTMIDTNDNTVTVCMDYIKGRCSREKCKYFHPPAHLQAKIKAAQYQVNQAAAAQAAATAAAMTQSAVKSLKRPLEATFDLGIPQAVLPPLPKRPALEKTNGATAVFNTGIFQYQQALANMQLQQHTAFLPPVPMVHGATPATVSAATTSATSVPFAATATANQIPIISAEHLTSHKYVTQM
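Inhibition of protein-RNA binding appears as loss of TR-FRET between terbium anti-His antibody on MBNL1-His and streptavidin-XL665 on biotin-(CUG)12. Activity is normalized to buffer-only and uninhibited-complex controls.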
* marks the source's active call; other numbers are inactive results; i = inactive; ? = inconclusive; nt = no result given; ! = a repeat was not active; [ ] = remark or other dose. An excerpt weighted towards active compounds, which were near 2.8% of everything screened. Unless noted, calls come from the whole dose curve; as a rule, active = well fitted curve in the direction sought with a large enough effect; inconclusive = small, poorly fitted or top-dose-only effect, or another doubt; inactive = no such curve, though single readings can be large; an effect the other way counts as inactive or inconclusive.

SMILES	DRD3 antagonist	CBFb-RUNX1 inh	D3 ag	PTHR1 agonist	Integrin act MD	MBNL1-CUG inh
OCCN1CCN(CCSc2ccccc2)CC1	-60.6*	18.8%	-5.0	i	6.6%	-1.3%
CCc1ccc(C(=O)/C=C2\Sc3ccccc3NC2=O)cc1	-147.0*	0.2%	-10.4	-54.7%	9.6%	nt
COc1ccc(NC(=O)C2CCCN2C(=O)NC2CCCCC2)cc1 (stereo not drawn)	6.0	nt	15.3	i	-54.2%	4.1%
Cc1cc(Oc2ccccc2)nc(SCC(N)=O)n1	-77.7*	9.6%	-5.3	-0.3%	11.5%	-7.4%
O=C(c1ccc(CN2CCc3ccccc3C2)cc1)N1CCc2ccccc2C1	-75.9*	-0.5%	-16.4	-5.1%	4.2%	1.1%
Cc1[nH]c2ccccc2c1C(=O)COC(=O)Cn1cnc2ccccc21	9.8	-0.9%	1.3	i	-17.6%	-11.7%
CN1CCN(c2ccc(CNC(=O)C3Cc4c(-c5ccc(Cl)cc5)ccnc4O3)cc2)CC1 (stereo not drawn)	-55.6*	nt	-27.6	-26.6%	nt	nt
Cc1cccc(-c2cc(C(=O)Nc3ccncc3)c3ccccc3n2)c1	100.2	nt	35.4*	-29.1%	?	23.1%
N#Cc1c(NC(=O)CN2CCOCC2)oc(-c2ccccc2)c1-c1ccccc1	-59.2*	-10.7%	-2.8	-49.1%	-43.0%	7.0%
COC(=O)c1c(NC(=O)Cc2cccs2)sc2c1CCCC2	?	-0.2%	0.9	i	-1.6%	?
CC(C)(C)OC(=O)C[C@@H]1C/C=C\C[C@@H](CC(=O)N[C@H](CO)Cc2ccccc2)C(=O)N2CCC[C@H]2COC1=O	10.0	nt	0.0	i	-23.0%	nt
O=C(CCS(=O)(=O)c1cc2c(cc1Cl)NC(=O)CO2)NCc1ccc(F)cc1	17.6	nt	2.5	-15.5%	27.1%	-2.4%
COc1ccc(Cl)cc1NC(=O)NCCc1c(C)nn(C)c1C	nt	nt	-2.8	i	nt	nt
CN1CCc2c(sc3c2C(=O)NC(c2ccc(-c4ccc(Cl)cc4)o2)N3)C1 (stereo not drawn)	-80.5*	-24.5%	-25.0	-9.3%	-3.5%	?
CC1=C/C(=N\NC(=S)Nc2cccnc2)CC(C)(C)C1	-50.6*	-22.6%	-10.2	i	-73.2%	-4.1%
CC1Nc2ncnc(N3CCN(c4ccccc4)CC3)c2N(Cc2ccccc2)C1=O (stereo not drawn)	-110.3*	nt	-69.0	i	-25.9%	nt
CN(C)C(CNC(=O)CCNC(=O)c1ccc(Br)cc1)c1ccco1 (stereo not drawn)	9.7	nt	-3.8	-12.8%	-8.2%	nt
CC1(C)CC(=O)c2cc(OCC(=O)N3CCCCCC3)ccc2O1	-71.0*	7.9%	-11.8	-22.9%[57.5 µM]	-15.9%	6.2%
Cc1oc(-c2ccc(C(=O)Nc3ccc(F)cc3F)cc2)nc1COc1ccccc1	nt	nt	1.3	-10.8%	nt	nt
O=C1CC(c2ccccc2)CC(=O)C1Sc1ccc(Cl)cc1 (stereo not drawn)	-53.4*	-0.2%	-13.8	i	26.7%	-18.3%
O=C(CCN1CCN(Cc2ccccc2)CC1)NNC(=O)Nc1cccc(Cl)c1	?	nt	-25.7	27.9%	29.7%	-0.1%
CCOc1ccc2ccccc2c1C(=O)N[C@@H]1C(=O)N2[C@@H]1SC(C)(C)[C@@H]2C(=O)O	104.9	-10.0%	48.9*!	-25.5%	nt	11.6%
O=C(NCCNCc1ccc(F)cc1)c1ccco1	-65.6*	3.1%	-5.9	-0.3%	15.6%	3.2%
O=C(Nc1cccc(N=Cc2cc(Cl)cc(Br)c2O)c1)c1ccco1	-75.0*	-4.1%	-6.7	-16.7%	0.0%	-6.8%
CC(Sc1ccc2c(c1)OCCO2)C(=O)Nc1ncc(Cl)cc1Cl (stereo not drawn)	-8.5	-1.0%	-4.0	i	0.0%	-1.1%
SMILES	DRD3 antagonist	CBFb-RUNX1 inh	D3 ag	PTHR1 agonist	Integrin act MD	MBNL1-CUG inh
CN1CCN(c2oc(-c3cccs3)nc2S(=O)(=O)c2ccccc2)CC1	?	9.8%	-21.0	i	-1.0%	14.5%
COc1ccc(CN2CCN(c3ncnc4scc(-c5ccc(F)cc5)c34)CC2)cc1	?	nt	-30.8	-1.5%	-20.8%	-9.1%
COc1cc(/C=N/NC(=O)C2COc3ccccc3O2)ccc1O (stereo not drawn)	-56.4*	2.8%	-11.2	i	2.8%	nt
COc1ccc(OC)c(NC(=O)CCN2CCN(c3ccccc3OC)CC2)c1	-84.5*	nt	-16.6	-12.5%	0.0%	-13.0%
O=C1c2ccsc2SCCN1Cc1c(F)cccc1Cl	1.5	nt	1.6	-38.3%	10.7%	-6.6%
O=C(Nc1nnc(SCc2ccc(F)cc2)s1)c1cnccn1	1.1	2.4%	7.5	i	23.5%	-1.1%
COCc1c(C(=O)N/N=C(/C)c2ccccc2)nnn1-c1nonc1N	15.8	1.0%	1.1	?	-14.8%	-3.4%
CS(=O)(=O)c1ccc2nc(NC(=O)c3ccccc3Cl)sc2c1	0.0	nt	-15.2	-32.3%	-8.0%	45.3%
CC(C)=CCC/C(C)=C/CO/N=C1/C[C@@H](O)[C@@H](O)[C@@H]2[C@H]3C(=O)N(c4ccc(F)cc4F)C(=O)[C@@H]3CC[C@@H]12	nt	-1.7%[13.1 µM]	nt	nt	nt	nt
COc1ccccc1N(C(=O)Cn1nnc(-c2ccc(C)o2)n1)C(C(=O)NC1CCCC1)c1ccncc1 (stereo not drawn)	-53.1*	nt	-18.3	i	9.4%	-6.9%
Cn1c(C=O)c(-c2ccc3cc[nH]c3c2)c2ccccc21	15.1	nt	31.3*	i	23.9%	nt
COc1ccc(NC(=O)c2ccco2)cc1NC(=O)COc1ccccc1Cl	nt	nt	-5.6	i	nt	nt
Clc1cccc(CNCCCSc2ncccn2)c1Cl	-69.5*	nt	-18.4	i	-2.0%	-0.5%
COc1ccc(NC(=O)C(c2ccccc2)N(C)C(=O)/C=C\c2ccc3c(c2)OCO3)cc1 (stereo not drawn)	nt	nt	-18.5	i	nt	nt
CC(C)(CN1CCNCC1)NS(=O)(=O)c1ccc(Cl)cc1	-95.0*	nt	-23.3	-23.4%	-56.3%	nt
O=[N+]([O-])c1cc(F)cc(F)c1Nc1cc(F)cc(F)c1	11.1	nt	4.9	-19.7%	36.1%	nt
C=Cc1ccc(C2=CC(=O)C[C@H](c3ccc(OC)cc3)C2)cc1	-52.1*	nt	-27.2	-23.7%	34.0%	nt
CCN(CC)CCn1c(NC(=O)c2ccc(C)cc2)nc2ccccc21	-50.1*	nt	-27.5	-18.0%	-4.0%	6.0%

Compound activity deposited in PubChem by National Center for Advancing Translational Sciences (NCATS).
